Results filed as inconclusive are left out. Calls of active or inactive are those of the source. Unless noted, calls follow the shape of the dose curve; as a rule, active = well fitted curve in the direction sought with a large enough effect; inconclusive = small, poorly fitted or top-dose-only effect, or another doubt; inactive = no such curve, though single readings can be large; an effect the other way counts as inactive or inconclusive.
How the values were obtained:
[1] = S16 Schwann cell PMP22 intronic element beta-lactamase assay (AID 624044; calls by dose curve; also: nearly all actives have a fitted effect of over 15% in size); details: S16 rat Schwann cells, PMP22 element beta-lactamase FRET, 24 h; ratio activity, negative = inhibition: at 38.3 µM (top of the series) unless noted
Method in brief: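 Rat S16 Schwann cells with beta-Lac driven by a PMP22 intronic element, compound-treated 24 h at 37 °C. LiveBLAzer FRET B/G read: 460 nm normalized to potassium clavulanate vs DMSO; 535 nm FRET as viability; concentration-effect curves classified.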

AS120 = assay: qHTS profiling for inhibitors of Plasmodium falciparum proliferation (AID 504749); also: nearly all actives have a fitted effect of over 60% in size; also: potency is read from the fitted curve at half-maximal effect; details: P. falciparum in erythrocytes, SYBR Green DNA, 72 h; series mostly up to 28.7 µM
Method in brief: (§1)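 P. falciparum-infected erythrocytes (0.3% parasitemia, 2.5% hematocrit) incubated with compound 72 h at 37 C, 5% CO2. Parasite DNA detected by SYBR Green after lysis, overnight at room temperature; normalised to 0.29 uM artemisinin and DMSO.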

ATS189 = assay: as above; details: P. falciparum in erythrocytes, SYBR Green DNA, 72 h; series mostly up to 28.7 µM
Method in brief: as §1

CP185 = assay: as above; details: P. falciparum in erythrocytes, SYBR Green DNA, 72 h; series mostly up to 28.7 µM
Method in brief: as §1

CP192 = assay: as above; details: P. falciparum in erythrocytes, SYBR Green DNA, 72 h; series mostly up to 28.7 µM
Method in brief: as §1

CP194 = assay: as above; details: P. falciparum in erythrocytes, SYBR Green DNA, 72 h; series mostly up to 28.7 µM
Method in brief: as §1

CP201 = assay: as above; details: P. falciparum in erythrocytes, SYBR Green DNA, 72 h; series mostly up to 28.7 µM
Method in brief: as §1

CP211 = assay: as above; details: P. falciparum in erythrocytes, SYBR Green DNA, 72 h; series mostly up to 28.7 µM
Method in brief: as §1

CP256 = assay: as above; details: P. falciparum in erythrocytes, SYBR Green DNA, 72 h; series mostly up to 28.7 µM
Method in brief: as §1

Dd2 = assay: as above; details: P. falciparum in erythrocytes, SYBR Green DNA, 72 h; series mostly up to 28.7 µM
Method in brief: as §1

FAB9 = assay: as above; details: P. falciparum in erythrocytes, SYBR Green DNA, 72 h; series mostly up to 28.7 µM
Method in brief: as §1

P94_40 = assay: as above; details: P. falciparum in erythrocytes, SYBR Green DNA, 72 h; series mostly up to 28.7 µM
Method in brief: as §1

PC15 = assay: as above; details: P. falciparum in erythrocytes, SYBR Green DNA, 72 h; series mostly up to 28.7 µM
Method in brief: as §1

TAB109 = assay: as above; details: P. falciparum in erythrocytes, SYBR Green DNA, 72 h; series mostly up to 12.8 µM
Method in brief: as §1

TAB113 = assay: as above; details: P. falciparum in erythrocytes, SYBR Green DNA, 72 h; series mostly up to 28.7 µM
Method in brief: as §1

[2] = target: Muscarinic acetylcholine receptor M1 (Rattus norvegicus) (UniProt P08482); assay: qHTS Assay for Antagonists of Acetylcholine Muscarinic M1 Receptor: Kinetic Measurement of Intracellular Calcium Response (AID 943); also: nearly all actives have a fitted effect of over 75% in size; also: potency is read from the fitted curve at half-maximal effect
Sequence of Muscarinic acetylcholine receptor M1 (Rattus norvegicus) (P08482 whole entry, looked up): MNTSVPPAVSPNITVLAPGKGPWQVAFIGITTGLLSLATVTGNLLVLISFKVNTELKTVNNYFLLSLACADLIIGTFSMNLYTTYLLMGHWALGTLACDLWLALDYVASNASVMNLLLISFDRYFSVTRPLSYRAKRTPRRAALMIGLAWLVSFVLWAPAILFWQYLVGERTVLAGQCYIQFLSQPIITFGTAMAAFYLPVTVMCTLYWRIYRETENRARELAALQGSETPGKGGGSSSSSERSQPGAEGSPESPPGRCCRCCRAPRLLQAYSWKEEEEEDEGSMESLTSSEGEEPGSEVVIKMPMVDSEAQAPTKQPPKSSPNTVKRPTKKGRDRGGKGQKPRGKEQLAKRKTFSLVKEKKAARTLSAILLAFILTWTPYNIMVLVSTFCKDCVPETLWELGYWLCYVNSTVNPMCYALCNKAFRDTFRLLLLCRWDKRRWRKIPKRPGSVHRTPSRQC
Method in brief: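 CHO cells expressing rat M1 receptor, Fluo-4 loaded, preincubated 10 min with compound, then stimulated with EC80 carbachol (100 nM final). Kinetic calcium fluorescence over 4 min; response taken as peak over basal signal.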

[3] = target: Muscarinic acetylcholine receptor M1 (Rattus norvegicus) (UniProt P08482); assay: qHTS Assay for Antagonists of Acetylcholine Muscarinic M1 Receptor: Measurement of IP-One Response (AID 944); also: nearly all actives have a fitted effect of over 75% in size; also: potency is read from the fitted curve at half-maximal effect
Method in brief: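 CHO cells stably expressing rat M1, pretreated 10 min with compound, then stimulated 30 min with carbachol at EC80 (200 nM) in LiCl-containing buffer pH 7.4; IP1 accumulation read by HTRF competition (665/620 nm).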

[4] = qHTS Assay for Identification of Small Molecule Agonists for Thrombopoietin (TPO) Signaling Pathway (AID 917)
Method in brief: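 IL-3-dependent murine pro-B Ba/F3 cells, stably transfected with human TPO receptor and GpIIb-promoter luciferase, are incubated 24 hrs at 37 C with test compound and 26 pM TPO; luciferase signal is read after 10 min at room temperature.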

[5] = target: Cytochrome P450 1A2 (Homo sapiens) (UniProt P05177); assay: p450-cyp1a2 (AID 410; calls by dose curve; also: potency is read from the fitted curve at half-maximal effect)
Sequence of Cytochrome P450 1A2 (Homo sapiens) (P05177 whole entry, looked up): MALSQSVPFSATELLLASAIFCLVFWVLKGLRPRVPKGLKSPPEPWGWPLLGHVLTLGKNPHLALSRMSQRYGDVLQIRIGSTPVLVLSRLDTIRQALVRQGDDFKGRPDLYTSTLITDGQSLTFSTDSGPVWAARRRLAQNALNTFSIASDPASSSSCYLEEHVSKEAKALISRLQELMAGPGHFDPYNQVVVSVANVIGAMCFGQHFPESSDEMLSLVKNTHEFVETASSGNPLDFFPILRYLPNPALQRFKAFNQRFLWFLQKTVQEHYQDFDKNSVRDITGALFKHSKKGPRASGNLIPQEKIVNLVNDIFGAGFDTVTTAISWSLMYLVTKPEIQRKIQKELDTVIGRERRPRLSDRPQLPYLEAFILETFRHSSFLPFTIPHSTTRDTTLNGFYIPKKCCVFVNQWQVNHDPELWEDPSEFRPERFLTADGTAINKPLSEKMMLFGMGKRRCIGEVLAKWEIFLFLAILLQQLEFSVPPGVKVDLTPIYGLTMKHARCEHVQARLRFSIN
Method in brief: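 20nM CYP1A2 with 100uM Luciferin-ME (at Km) in 100mM KPO4; compound preincubated 10 min, NADPH regeneration added, 60 min at room temperature. Luciferin quantified by luminescence after detection reagent; normalized to 57 uM furafylline.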

[6] = Nrf2 qHTS screen for inhibitors: Validation (AID 493153; active = well fitted inhibition curve with a large enough effect in the main read-out, with a control signal flat, not every such curve was filed as active); details: viability change: measured here: cytotoxicity max response
Method in brief: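 A549 cells carrying ARE-firefly luciferase reporter, 5000 cells/well in 5% FBS OPTI-MEM, treated with compound over a concentration series for 18-24 h at 37 C. Luciferase luminescence gave Nrf2 activity; CellTiter-Fluor fluorescence gave viability.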

CCCC[N+]1(C)C2CC(OC(=O)C(CO)c3ccccc3)CC1C1OC12 (stereo unspecified)
inactive: Potency [1] | Potency (AS120) | Potency (ATS189) | Potency (CP185) | Potency (CP192) | Potency (CP194) | Potency (CP201) | Potency (CP211) | Potency (CP256) | Potency (Dd2) | Potency (FAB9) | Potency (P94_40) | Potency (PC15) | Potency (TAB109) | Potency (TAB113)

CC(C)(O)C1C2OC(=O)C1[C@]1(O)C[C@H]3O[C@]34C(=O)O[C@H]2[C@]14C (stereo partly specified) (tested in a mixture with another compound)
inactive: Potency [1] | Potency (AS120) | Potency (ATS189) | Potency (CP185) | Potency (CP192) | Potency (CP194) | Potency (CP201) | Potency (CP211) | Potency (CP256) | Potency (Dd2) | Potency (FAB9) | Potency (P94_40) | Potency (PC15) | Potency (TAB109) | Potency (TAB113)

CCCCN1C2CCC1CC(OC(c1ccc(F)cc1)c1ccc(F)cc1)C2 (stereo unspecified)
active: Potency [2] 0.398 µM | Potency [3] 2.24 µM

NNCc1cccc(O)c1
inactive: outcome [4]

NCC#Cc1ccccc1
active: Potency [5] 3.16 µM
inactive: Potency [3]

CCN(CC)C(=O)N[C@@H]1C[C@@H]2c3cccc4[nH]cc(c34)C[C@H]2N(C)C1
active: Potency (CP211) 3.38 µM | Potency (CP256) 2.24 µM | Potency (Dd2) 3.98 µM
inactive: Potency [1] | Potency (FAB9) | Potency (PC15)

C[C@H]1C2Cc3ccc(O)cc3[C@]1(C)CCN2CC1CC1
inactive: outcome [6]
-0.82%: viability change [6]

C[C@H]1OC[C@@H](C[N+](C)(C)C)O1
inactive: outcome [4] | Potency [2] | Potency [3]

Oc1ccc2c3c1O[C@H]1[C@@H](O)CC[C@@]4(O)C(C2)N(CC2CCC2)CCC314 (stereo partly specified)
inactive: Potency [1] | Potency (AS120) | Potency (ATS189) | Potency (CP185) | Potency (CP192) | Potency (CP194) | Potency (CP201) | Potency (CP211) | Potency (CP256) | Potency (Dd2) | Potency (FAB9) | Potency (P94_40) | Potency (PC15) | Potency (TAB109) | Potency (TAB113)

CC[C@@H](CO)NC(=O)[C@H]1C=C2c3cccc4c3c(cn4C)C[C@H]2N(C)C1
active: Potency [5] 15.8 µM

CCCN(CCC)C(=O)Cc1c(-c2ccc(Cl)cc2)nc2c(Cl)cc(Cl)cn12
inactive: Potency [5] | outcome [4] | Potency [2] | Potency [3]

CC12CCC3C(CCC4=C(O)C(=O)CCC43C)C1CCC2=O (stereo unspecified)
0.774%: viability change [6]
inactive: outcome [6]

COc1cc(C=C(C#N)C#N)cc(O)c1O
inactive: outcome [4] | Potency [2]
active: Potency [5] 12.6 µM

From PubChem BioAssay (NCATS)
